This is an account of results in PubChem BioAssay AID2125 (NMMLSC, 2009).

Active and inactive are the calls of the source.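 Rule for the calls: active = combined score above 50, rising as EC50 falls below 10 µM and growth at top dose drops; inactive = the rest.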 Peptide text beside a SMILES is read from it. * marks the point of attachment. Cbz = O=C(OCc1ccccc1)*

The assay deals with YE3961. The assay is described as follows: growth inhibition of S. cerevisiae strain panel, profiling panel, 26S proteasome disassembly project, secondary panel, OD600 (AID 2125). The note with it: growth OD600, 6-8 h, at 100 µM, active compounds read low.

In the case of `CC(=O)N1C(=O)C(=C2C=C(C)OC(C)=C2)c2ccccc21`, the percent response (growth) was 78.5% (inactive). For `CC(C)C[C@@H](C=O)NC(=O)[C@H](CC(C)C)NC(=O)[C@H](CC(C)C)NC(=O)OCc1ccccc1` (Cbz-Leu-Leu-Leu-aldehyde) the value was 59% (inactive).
